Values joined by “and” are separate entries in the source; they are usually repeats but may differ in a detail not shown here. Equal entries are not always repeated. Records with an inconclusive call do not appear. A call without a number means that no potency is given here. A structure can be active in one record and inactive in another. Active and inactive are the calls of the source. Unless noted, calls come from the whole dose curve; as a rule, active = well fitted cell-killing curve with a large enough effect in the repeat runs; inconclusive = weak or mixed curves, or effect the other way; inactive = flat fitted curve, though single readings scatter.
Assay: qHTS assay to identify small molecule antagonists of the estrogen receptor alpha (ER-alpha) signaling pathway using the BG1 cell line (AID 743080; calls by dose curve;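 note: BG1 cells stimulated with 17beta-estradiol alongside compound; nearly all actives have a fitted effect of over 25% in size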)
Conditions: BG1Luc4E2 ERE-luciferase antagonist mode, luminescence; series mostly up to 70.3 µM; activity change, negative = inhibition: at the top concentration
Procedure, shortened: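 Luciferase inhibition measured with ONE-Glo after 30 min at RT in BG1Luc4E2 cells given test compounds and 17beta-estradiol for 21.5 h at 37 C; CellTiter-Fluor viability read in the same wells beforehand.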
Potency is the fitted concentration of half-maximal effect.

Row | Structure (SMILES) | Potency
1 | CC1=C(/C=C/C(C)=C/C=C/C(C)=C/CO)C(C)(C)CCC1 | 15 µM (active) and 7.79 µM (active) and inactive
2 | CCOC(=O)/C=C\C(=O)OCC | inactive
3 | CCCCCC/C=C/CCCCCCCC(=O)O | inactive
4 | CCCCC/C=C\C/C=C\CCCCCCCC(=O)OC | inactive
5 | CCCCCCOC(C)=O | inactive
6 | CC(C)(C)C1CCC(O)CC1 (stereo not drawn) | inactive
7 | NCc1cccc(CN)c1 | inactive
8 | OCC1CCCO1 (stereo not drawn) | inactive
9 | C=C(C)C(=O)OCCC[Si](OC)(OC)OC | inactive
10 | CC1=CC[C@H]2C[C@@H]1C2(C)C | inactive
11 | CCCCC(CC)C(=O)OCCOCCOCCOC(=O)C(CC)CCCC (stereo not drawn) | inactive
12 | O=C(c1cc(O)c(O)c(O)c1)c1ccc(O)c(O)c1O | inactive
13 | O=C1O[C@H](CO)[C@@H](O)[C@H](O)[C@H]1O | inactive
14 | Oc1c(Cl)cc(Cl)c(Cl)c1Cl | inactive and 68.6 µM (active)
15 | CCC(=O)O | inactive

Assay: qHTS assay to identify small molecule antagonists of the estrogen receptor alpha (ER-alpha) signaling pathway using the BG1 cell line - cell viability counter screen (AID 743081);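 note: compound given together with 17beta-estradiol as the ER stimulus; nearly all actives have a fitted effect of over 45% in size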
Conditions: BG1Luc4E2 viability, CellTiter-Fluor, 22 h; series mostly up to 70.3 µM; activity change, negative = cytotoxicity: at the top concentration

Row | Structure (SMILES) | Potency | activity change, negative = cytotoxicity
16 | CC1=C(/C=C/C(C)=C/C=C/C(C)=C/CO)C(C)(C)CCC1 | inactive | –
17 | O=C1N=C(O)CN1/N=C/c1ccc(-c2ccc([N+](=O)[O-])cc2)o1 | 48.6 µM (active) | –
18 | OCC#CCO | inactive | –
19 | CCOC(=O)/C=C\C(=O)OCC | inactive | –
20 | CC1CC(OC(=O)c2ccccc2O)CC(C)(C)C1 (stereo not drawn) | inactive | –
21 | CCCCCC/C=C/CCCCCCCC(=O)O | inactive | –
22 | CCCCC/C=C\C/C=C\CCCCCCCC(=O)OC | inactive | –
23 | CCCCCCOC(C)=O | inactive | –
24 | S=c1nc[nH]c2nc[nH]c12 | inactive | –
25 | CC(C)(C)C1CCC(O)CC1 (stereo not drawn) | inactive | –
26 | CC(=O)[C@@]1(O)CC[C@H]2[C@@H]3CCC4=CC(=O)CC[C@]4(C)[C@H]3CC[C@@]21C | inactive | –
27 | CCCCCCCCCC(=O)O | inactive | –
28 | NCc1cccc(CN)c1 | inactive | –
29 | CC(C)n1c(/C=C/[C@@H](O)C[C@@H](O)CC(=O)O)c(-c2ccc(F)cc2)c2ccccc21 | inactive | –
30 | CCCCC(CC)COC(=O)CCCCCCCC(=O)OCC(CC)CCCC (stereo not drawn) | inactive | –
31 | OCC1CCCO1 (stereo not drawn) | inactive | –
32 | CCOC(=O)C1OC1c1ccccc1 (stereo not drawn) | inactive | –
33 | C=C(C)C(=O)OCCC[Si](OC)(OC)OC | inactive | –
34 | O=[N+]([O-])c1cc(N(CCO)CCO)ccc1NCCO | 48.5 µM (active) | –

Row | Structure (SMILES) | Potency | activity change, negative = cytotoxicity
35 | CC1=CC[C@H]2C[C@@H]1C2(C)C | inactive | –
36 | C/C=C(C)/C=C/C=C(C)C | inactive | –
37 | C=C1CC[C@H](O)CC1=C/C=C1\CCC[C@]2(C)[C@@H]([C@H](C)/C=C/[C@H](C)C(C)C)CC[C@@H]12 | inactive | –
38 | CCCCC(CC)C(=O)OCCOCCOCCOC(=O)C(CC)CCCC (stereo not drawn) | inactive | –
39 | C=C(C)C(=O)OCC(CC)(COC(=O)C(=C)C)COC(=O)C(=C)C | inactive | –
40 | Oc1ccc2ccccc2c1 | inactive | –
41 | CCCCCCCCCCC=CC1CC(=O)OC1=O (stereo not drawn) | inactive | –
42 | C[C@@H]1O[C@@H](OC[C@H]2O[C@@H](Oc3c(-c4ccc(O)c(O)c4)oc4cc(O)cc(O)c4c3=O)[C@H](O)[C@@H](O)[C@@H]2O)[C@H](O)[C@H](O)[C@H]1O | – | -23.3% (inactive)
43 | O=C(c1cc(O)c(O)c(O)c1)c1ccc(O)c(O)c1O | 68.4 µM (active) and 61.1 µM (active) | –
44 | Oc1ccc(OCc2ccccc2)cc1 | inactive | –
45 | Cc1cc(Cc2ccc(N)c(C)c2)ccc1N | inactive | –
46 | CNC[C@H](O)[C@@H](O)[C@H](O)[C@H](O)CO | inactive | –
47 | Nc1nc2ncc(CNc3ccc(C(=O)N[C@@H](CCC(=O)O)C(=O)O)cc3)nc2c(=O)[nH]1 | inactive | –
48 | CCCCCCCCCCCCN | inactive | –
49 | Cc1cc(NS(=O)(=O)c2ccc(N)cc2)no1 | inactive | –
50 | O=C1O[C@H](CO)[C@@H](O)[C@H](O)[C@H]1O | inactive | –
51 | O=c1c(-c2ccc(O)cc2)coc2cc(O)ccc12 | – | -6.18% (inactive)
52 | Oc1c(Cl)cc(Cl)c(Cl)c1Cl | inactive | –
53 | CCC(=O)O | inactive | –
